Assay outcomes: PubChem BioAssay, several laboratories
Jurkat NFkB inh – inhibitors of induced NF-kB luciferase reporter, primary screen, TCR NF-kB activation inhibitor project, cell-based, luminescence, uHTS; inhibition, % at 4 µM; 330,000 tested, 0.53% active; Jurkat, PMA/ionomycin-induced NF-kB luciferase reporter; in the data active means inhibition above about 50%
Mdm2-MdmX inh – inhibitors of human Mdm2-MdmX association, primary screen, cell-based, luminescence, split luciferase, SaOS-2, uHTS. SaOS-2 split-luciferase Mdm2/MdmX complementation. 330,000 tested, 3% active. AID 485346, 2010. Protein Mdm4 (Homo sapiens) + E3 ubiquitin-protein ligase Mdm2 (Homo sapiens), …. inhibition, % at 8 µM;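 active means inhibition of at least 50% at 8 µM in the primary screen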
Target sequence (O15151 whole entry, looked up): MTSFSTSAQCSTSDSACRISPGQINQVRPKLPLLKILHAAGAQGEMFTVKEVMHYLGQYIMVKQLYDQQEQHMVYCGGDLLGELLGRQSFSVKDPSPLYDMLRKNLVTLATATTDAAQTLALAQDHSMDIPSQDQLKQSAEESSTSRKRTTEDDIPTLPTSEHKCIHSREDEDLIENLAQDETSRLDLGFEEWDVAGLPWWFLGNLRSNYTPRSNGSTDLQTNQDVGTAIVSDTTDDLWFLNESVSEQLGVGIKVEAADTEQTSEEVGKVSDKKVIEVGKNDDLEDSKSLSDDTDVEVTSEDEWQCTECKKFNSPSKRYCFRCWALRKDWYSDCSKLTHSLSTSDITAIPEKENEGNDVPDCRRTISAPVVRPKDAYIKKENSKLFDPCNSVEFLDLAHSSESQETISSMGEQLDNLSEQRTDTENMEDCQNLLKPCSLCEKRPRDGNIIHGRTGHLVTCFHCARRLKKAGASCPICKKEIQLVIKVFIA
Target sequence (Q00987 whole entry, looked up): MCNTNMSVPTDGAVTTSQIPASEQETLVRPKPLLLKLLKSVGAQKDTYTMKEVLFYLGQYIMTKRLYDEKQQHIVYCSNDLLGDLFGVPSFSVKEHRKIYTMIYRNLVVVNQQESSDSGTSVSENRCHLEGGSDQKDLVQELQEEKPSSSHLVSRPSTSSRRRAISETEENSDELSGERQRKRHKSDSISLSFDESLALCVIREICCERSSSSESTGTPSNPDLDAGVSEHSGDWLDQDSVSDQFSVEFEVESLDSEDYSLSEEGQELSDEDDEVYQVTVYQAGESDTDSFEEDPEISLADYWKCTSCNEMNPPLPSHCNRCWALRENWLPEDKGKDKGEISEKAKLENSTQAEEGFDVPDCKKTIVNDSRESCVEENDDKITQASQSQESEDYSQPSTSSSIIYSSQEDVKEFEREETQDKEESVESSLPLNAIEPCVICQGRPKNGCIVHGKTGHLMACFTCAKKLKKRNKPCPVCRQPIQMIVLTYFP
Beta apoptosis – inhibitors of cytokine-induced beta cell apoptosis, primary screen, luminescence; INS-1E cytokine-induced death, ATP luminescence, 48 h; percent of positive-control rescue, neutral wells zero; protection from apoptosis, % (test concentration not listed); 300,000 tested, 0.8% active; AID 435005, 2010;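 active means Every replicate reaches about 75%, or at least half do and their mean reaches it too, limit read from the data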;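 further: 0% = cytokine-treated negative control wells and 100% = positive control rescue; higher means more ATP so stronger rescue from cytokine killing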
Gli-Sufu antag – Gli-Sufu pathway antagonists, primary screen, luciferase luminescence, Sufu-KO-LIGHT cells, uHTS; Sufu-KO-LIGHT fibroblasts, Gli luciferase reporter luminescence; inhibition, % at 5 µM; 340,000 tested, 0.74% active; AID 588413, 2011;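 active means inhibition above about 55%, limit read from the data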;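 further: 0% = DMSO-treated cells and 100% = wells with medium but no cells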
CSC inhib – cancer stem cell viability inhibitors, primary screen, luminescence; cancer stem cell-like cells viability; AID 2717, 2010; 300,000 tested, 1.1% active; inhibition, % at 7.5 µM; in the data active means inhibition above about 75%; tested in HMLE shEcad cells
697 NFkB inh – inhibitors of PMA/ionomycin-induced NF-kB reporter, 697 cells, primary screen, B-cell NF-kB inhibitor project, cell-based, luminescence, uHTS | 697 B-cell NF-kB luciferase reporter, 16 h | inhibition, % at 4 µM | 330,000 tested, 0.33% active | AID 435022, 2010; in the data active means inhibition above about 35%
Mdm2-MdmX conf – Mdm2-MdmX complex disruptors, retested hits, confirmation, luminescence, single concentration; shares compounds with Mdm2-MdmX inh; Mdm2-MdmX binding, luminescent assay; inhibition, % at 8 µM; 10,000 tested, 55% active; AID 489028, 2010; in the data active means inhibition above about 40%
FLuc counter – full-length luciferase signal inhibition, confirmation, counter-screen for Mdm2/MdmX interaction inhibitor project, cell-based, single concentration, SaOS-2; shares compounds with Mdm2-MdmX inh; SaOS-2 full-length luciferase counterscreen, luminescence; inhibition, % at 8 µM; 6,200 tested, 77% active; AID 504607, 2011;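 active means mean inhibition at 8 µM reaching about 37%, which flags the compound as non-specific, limit read from the data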;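 further: p53-null SaOS-2 cells with luciferase driven by a doxycycline-inducible promoter; compound on cells about two nights before reading with doxycycline added after day one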
Starred values were filed as active, the others as inactive; ? = inconclusive; . = not tested or not shown. Sampled rows, rich in hits. Any-hit rate of the full collection: about 4.5%.

SMILES	Jurkat NFkB inh	Mdm2-MdmX inh	Beta apoptosis	Gli-Sufu antag	CSC inhib	697 NFkB inh	Mdm2-MdmX conf	FLuc counter
Cc1cccc(Nc2nc(-c3ccc(F)cc3)cs2)n1	-129	-262	7	-64	23	-210	.	.
O=[N+]([O-])/C=C/c1c(OCc2ccccc2)ccc2ccccc12	-38	95*	115*	.	-9	-34	100*	50*
Cc1cnc(NC(=O)c2nn(C)cc2[N+](=O)[O-])s1	24	35	.	2	.	21	.	.
COc1ccc2cc(S(=O)(=O)NC3CC(C)(C)NC(C)(C)C3)ccc2c1	12	10	-3	17	-4	-1	.	.
CC(=O)Nc1ccc(S(=O)(=O)N2CCc3cc4c(cc3C2)OCCCO4)cc1	11	3	3	6	3	-55	.	.
O=c1[nH]c(/C=C/c2ccc(OC(F)F)cc2)nc2c1cnn2-c1ccccc1	5	66*	3	-5	2	-9	-1	.
CCC1CCc2sc(C(=O)NCC(c3ccc(OC)cc3)N3CCCC3)cc2C1 (stereo not drawn)	-4	50*	10	10	-1	-1	31	.
CSCCC(NS(=O)(=O)c1ccc(Cl)cc1)C(=O)OCC(=O)NC1CC1 (stereo not drawn)	0	-1	-1	32	.	-25	.	.
COc1ccc(O)c(CN2CCC(n3nccc3NC(=O)C3CCCC3)CC2)c1	-11	27	-2	12	0	-3	.	.
COc1cccc(/C=N/NC(=O)c2nc(-c3ccccc3)cc(-c3ccccc3)n2)c1	-11	42	.	3	11	22	.	.
COc1cc(-c2ccc3oc(-c4ccsc4)cc(=O)c3c2)cc(OC)c1OC	-2	73*	4	30	39	3	10	.
COc1cc(SC)ccc1C(=O)Nc1ncc(C)s1	-67	71*	-1	18	-5	-134	56*	71*
Cc1ncc(CO)c(/C=N/NC(=O)c2cc3c(s2)CCCC3)c1O	9	58*	88*	7	72	-12	42*	51*
O=C(CCn1nnc2ccccc21)OCC(=O)c1ccc(F)cc1	-13	17	-11	-11	1	24	.	.
CCOc1ccc2nc(Nc3nc(CSc4nnnn4-c4ccccc4)cc(=O)[nH]3)nc(C)c2c1	33	75*	-1	16	22	-11	16	.
COc1ccc(CCNC(=O)Cn2c(=O)n(-c3ccc(F)cc3F)c(=O)c3sccc32)cc1OC	-3	21	1	-6	2	23	.	.
Cn1c(=O)oc2cc(S(=O)(=O)N3CCCC(C(=O)NC4CCCc5ccccc54)C3)ccc21 (stereo not drawn)	12	76*	-2	1	-13	9	70*	54*
c1ccc(CN2CCC(Nc3nc(-c4cccs4)nc4ccccc34)CC2)cc1	-19	93*	24	26	109*	-39	34	74*
CC(=O)C(Cc1ccccc1)NC(=O)CCl (stereo not drawn)	9	39	5	-1	.	19	.	.
Cc1ccc(O)c(CNCCNCc2cc(C)ccc2O)c1	29	73*	53	19	-17	-6	52*	33
COc1cc(OC)c(C(=O)OCC(=O)Nc2ccc(S(=O)(=O)N3CCOCC3)cc2)cc1OC	-8	15	2	1	-9	-10	.	.
COc1cccc(/C=N/NC(=O)CSCC(=O)Nc2ccccc2)c1O	-3	52*	5	29	.	6	49*	51*
CC(=O)c1ccc(NC(=S)N2CC(C)CC(C)C2)cc1 (stereo not drawn)	-4	6	-1	1	-11	-16	.	.
Cc1cccc2c(N)c3c(nc12)CCCC3 (tested in a mixture with another compound)	.	.	.	13	.	.	.	.
COc1ccc(CCN2CCCn3c2nc2c3c(=O)[nH]c(=O)n2C)cc1OC	1	19	-1	5	16	-3	.	.
SMILES	Jurkat NFkB inh	Mdm2-MdmX inh	Beta apoptosis	Gli-Sufu antag	CSC inhib	697 NFkB inh	Mdm2-MdmX conf	FLuc counter
CCCCCCCN(c1ccccc1)[C@@H]1C[C@H]2CCCC(=O)N3CC[C@@H](C1)[C@@H]23	.	.	.	7	.	.	.	.
CCN(CC(=O)Nc1ccccc1OC)Cc1csc(CC(=O)Nc2ccc(C)cc2)n1	-3	9	-5	0	.	-7	.	.
COc1cccc(/C=N\NC(=O)Cn2nnc3ccccc32)c1O	-9	3	-2	8	17	-5	.	.
COc1cc(OC)cc(-c2c(-c3cccs3)c3cc(-c4ccc5c(c4)OCO5)ccc3n2C)c1	1	14	1	2	13	4	.	.
O=C(NCCc1ccccc1)C1CCC(CNc2nc(=S)[nH]c3ccccc23)CC1 (stereo not drawn)	-4	96*	6	5	45	-26	6	.
CCOc1ccccc1NC(=O)C1CCC(=O)N1S(=O)(=O)c1ccc(C)cc1 (stereo not drawn)	-8	-8	-5	-3	6	8	.	.
CN(C)CCNC(=O)COc1ccc(C23CC4CC(CC(C4)C2)C3)cc1	-5	66*	13	6	82*	6	23	.
CC[C@@]1(C(=O)OC)N[C@H](CN(C)S(=O)(=O)c2ccc(-c3ccccc3)cc2)[C@@H]2C(=O)N(Cc3ccccc3)C(=O)[C@@H]21	7	91*	.	1	.	1	87*	46*
Cn1c(N)c(C(=O)COC(=O)c2ccccc2C(=O)c2ccc(Cl)c([N+](=O)[O-])c2)c(=O)n(C)c1=O	-6	99*	-9	-4	?	19	62*	26
O=S(=O)(c1ccc(Cl)c(NC(=S)N/N=C/c2c(F)cccc2F)c1)N1CCOCC1	12	50*	-5	32	8	-29	12	.
